Bioassay records (PubChem BioAssay)
Hits are enriched below; roughly 2.3% of the tested compounds scored in any of these assays.
A549 viability = Nrf2 qHTS screen for inhibitors: counterscreen for cytotoxicity; Potency, µM (series often up to 46 µM), without a hit: top-dose activity change, negative = cytotoxicity, actives largely listed as inhibitors; A549 ARE-Fluc cells, CellTiter-Fluor viability, 18-24 h; AID 504648, 2011; hit rate 0.16% among 390,000; also: potency is read from the fitted curve at half-maximal effect; % is scaled to controls: 0 for no effect and ±100 for the full control effect
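A549 ARE_Fluc cells in 5% FBS OPTI-MEM were exposed to compounds in concentration-response for 18-24 h at 37 deg C. Viability was read by CellTiter-Fluor fluorescence (Ex 405/Em 525) after 30 min, before the luciferase read.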
Apoferritin bind = qHTS Assay for Identification of Novel General Anesthetics. Ferritin light chain (Equus caballus), P02791. apoferritin/1-aminoanthracene competitive binding, fluorescence. Potency, µM (top dose mostly 77.5 µM), for the others: at the top dose activity change, negative = displacement, hits mostly inhibitors. hit rate 0.074% among 350,000. AID 485281, 2010; also: potency is read from the fitted curve at half-maximal effect; % is scaled to controls: 0 for no effect and ±100 for the full control effect; nearly all actives have a fitted effect of over 20% in size
Target sequence (P02791 2-175 limits assumed): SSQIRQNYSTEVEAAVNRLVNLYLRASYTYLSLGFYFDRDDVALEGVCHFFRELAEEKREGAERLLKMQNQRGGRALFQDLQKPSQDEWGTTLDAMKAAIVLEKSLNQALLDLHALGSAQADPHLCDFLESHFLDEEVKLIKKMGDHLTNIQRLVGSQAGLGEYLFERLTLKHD
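Read-out: endpoint 1-AMA fluorescence, excitation 380 nm and emission 535 nm, after compounds sit 10 min at room temperature with 10 uM horse-spleen apoferritin in 50% saturated 1-AMA/PBS. Values come from four-parameter Hill fits.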
mIDH1 inhibitor = qHTS for Inhibitors of mutant isocitrate dehydrogenase 1 (IDH1): qHTS. IDH1-R132H enzyme, NADPH consumption, diaphorase/resazurin fluorescence. Potency, µM (series often up to 76.6 µM), for inactives: top-dose activity change, negative = inhibition, hits mostly inhibitors. hit rate 0.093% among 390,000; also: potency is read from the fitted curve at half-maximal effect; % is scaled to controls: 0 for no effect and ±100 for the full control effect; nearly all actives have a fitted effect of over 65% in size
Target sequence (O75874 whole entry R132H, stated change not applied): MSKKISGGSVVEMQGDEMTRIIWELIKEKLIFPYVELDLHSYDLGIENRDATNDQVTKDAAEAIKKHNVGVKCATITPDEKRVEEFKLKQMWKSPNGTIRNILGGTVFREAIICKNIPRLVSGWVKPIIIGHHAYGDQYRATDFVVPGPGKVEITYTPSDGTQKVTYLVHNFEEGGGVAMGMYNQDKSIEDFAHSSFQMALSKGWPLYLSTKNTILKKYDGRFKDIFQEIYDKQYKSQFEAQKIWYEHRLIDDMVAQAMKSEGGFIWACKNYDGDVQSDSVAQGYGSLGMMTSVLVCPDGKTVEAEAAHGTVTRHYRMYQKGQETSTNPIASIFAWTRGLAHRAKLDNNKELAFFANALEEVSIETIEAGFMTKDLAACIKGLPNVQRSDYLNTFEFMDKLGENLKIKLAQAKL
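IDH1-R132H (0.5 ug/mL) preincubated 30 min with compound, then NADPH (0.016 mM) and alpha-KG (2 mM) added; 80 min at RT, pH 7.5. Remaining NADPH coupled via diaphorase/resazurin to fluorescence (540/590 nm); concentration-response curves normalized to no-enzyme control.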
Nrf2 activator = qHTS of Nrf2 Activators. AREc32 ARE-luciferase reporter (MCF7-derived line), luminescence, 24 h. Potency, µM (series often up to 46.1 µM), for the others: at the highest dose activation, hits mostly activators. hit rate 0.31% among 410,000. AID 624171, 2012; also: potency is read from the fitted curve at half-maximal effect; % of control where 0% means no effect; nearly all actives have a fitted effect of over 65% in size
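AREc32 cells carrying an ARE-driven firefly luciferase reporter were seeded at 1000 cells/well in OPTI-MEM with 5% FBS, then exposed to compound for 24 hr at 37 deg C. Luminescence was read with Steady-Glo after 30 min at RT.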
Giardia kill = Small Molecules that selectively kill Giardia lamblia: qHTS; Giardia lamblia trophozoite viability; hit rate 0.15% among 340,000; activity change, % at 7.66 µM, hits read low; in the data active = activity change below about -80%; inconclusive = between about -30% and that limit;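 also: parasites exposed to compound for two days anaerobically before the ATP read; % is scaled to controls: 0 for no effect and ±100 for the full control effect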
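Killing of trophozoites was scored by loss of ATP luminescence after a 48 hrs anaerobic exposure to compounds at 37 deg C, using 100 cells per well.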
Nrf2 inh = Nrf2 qHTS screen for inhibitors; AID 504444, 2011; hit rate 2.1% among 360,000; A549 ARE-Fluc reporter, luciferase luminescence, 18-24 h; Potency, µM (titrated, usually from 46 µM), inactives show top-dose activity change, negative = inhibition, hits mostly inhibitors; also: potency is read from the fitted curve at half-maximal effect; % is scaled to controls: 0 for no effect and ±100 for the full control effect; nearly all actives have a fitted effect of over 60% in size
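Nrf2 function is reported as luminescence of an ARE-controlled luciferase in A549 cells. Compounds were tested at several concentrations, and a CellTiter-Fluor read on the same wells flagged cytotoxicity.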
* = called active by the depositor; ? = inconclusive; · = not tested or not shown; ! = a repeat was not active; [ ] = another dose, or the depositor's remark. Unless noted, calls follow the shape of the dose curve; as a rule, active = well fitted curve in the direction sought with a large enough effect; inconclusive = small, poorly fitted or top-dose-only effect, or another doubt; inactive = no such curve, though single readings can be large; an effect the other way counts as inactive or inconclusive.

SMILES | A549 viability | Apoferritin bind | mIDH1 inhibitor | Nrf2 activator | Giardia kill | Nrf2 inh
O=C(O)c1ccccc1C(=O)Nc1ccc(Oc2cccc3ccccc23)cc1 | -10.0% | ? | 0.0% | -2.2% | 0.4 | 20.6µM*
O=C(CSc1nnc(-c2c[nH]c3ccccc23)o1)N1CCCCC1 | 2.8% | ? | 6.5% | 8.0% | 13.2 | ?
O=C(/C=C/Nc1ccc(F)c(Cl)c1)c1ccccc1 | 1.7% | -15.3% | 2.7% | 11.2µM* | 13.6 | ?
O=S(=O)(Nc1cccc(-c2ccc(N3CCCCC3)nn2)c1)c1ccc(Cl)s1 | -11.8% | -12.3% | -15.0% | -1.0% | · | ·
COc1ccc(C2=Nc3ccccc3OC2)cc1 | -4.7% | ? | 3.8% | 11.2µM* | -3.5 | ?
COc1ccc(C(=O)CNc2ccccc2Br)cc1 | 3.0% | -15.1% | 0.0% | 18.1% | -3.1 | ?
O=C(NCc1ccc(F)cc1)c1cc(S(=O)(=O)N2CCCCC2)ccc1Cl | -7.8% | · | 3.0% | 0.1% | -8.4 | -18.9%
COc1cccc(C(c2nnnn2Cc2ccco2)N2CCN(c3cccc(C)c3C)CC2)c1OC (configuration not stated) | 0.6% | 49.7% | 4.7% | -0.2% | -2.2 | 23.1µM*
O=C(NCCc1nc2ccccc2n1CCOc1cccc2ccccc12)C1CCCCC1 | -3.5% | · | · | · | 0.2 | -19.9%
COC(=O)c1ccc(NS(=O)(=O)c2cc3c4c(c2)CCC(=O)N4CCC3)cc1 | 0.1% | · | -6.8% | 5.0% | -19.1 | 23.1µM*
CCOC(=O)c1ccc(NC(=O)c2nc[nH]c2C(=O)N[C@H](C)c2ccccc2)cc1 | ? | 4.1% | -11.1% | -4.3% | -6.7 | 16.4µM*
O=C(c1ccc(CNS(=O)(=O)c2ccccc2)cc1)N1CCN(Cc2ccccc2)CC1 | -14.7% | -22.0% | 2.6% | 0.3% | 5.1 | 13µM*
O=C(Nc1ccc(Br)cc1)c1cccc(-n2cnnn2)c1 | -5.7% | -2.0% | 3.2% | 2.0% | -2.6 | -14.6%
N/C(=N\O)c1ccc([N+](=O)[O-])s1 | -18.0% | -8.2% | 11.6% | 2.5% | -88.2* | -20.7%
O=S(=O)(c1ccccc1C(F)(F)F)N1CCN(c2nc(-c3ccccc3)nc3ccccc23)CC1 | 7.2% | · | · | · | 5.4 | ?
O=C(CSc1n[nH]c(=O)n1C1CC1)Nc1ccccc1 | 2.1% | -1.4% | -2.2% | -0.6% | -0.8 | -3.2%
CCc1nc2c(cnn2-c2ccc(Cl)cc2)c(=O)n1-c1ccc(OC)c(Cl)c1 | -2.1% | -12.8% | 11.8% | 0.2% | · | ?
COc1ccc2cc(-c3cc(C(=O)OCC(=O)Nc4c(C)n(C)n(-c5ccccc5)c4=O)c4ccccc4n3)ccc2c1 | 4.8% | -8.5% | 4.2% | 2.5% | -93.7* | ?
N#Cc1ccc(CN2CCN(C(=O)c3ccc(S(=O)(=O)NCc4ccco4)cc3)CC2)cc1 | ? | · | -3.4% | 11.0% | 16.9 | 8.2µM*
Cc1cnc([N+](=O)[O-])n1CCOC(=O)c1cccc(F)c1 | 0.4% | 0.0% | 2.4% | 2.8% | -80.7* | -3.4%
CCC(COC(=O)c1ccccc1)Oc1cc(NCc2ccccc2)c2ncn(C(C)C)c2c1 (configuration not stated) | 16.4µM* | · | -9.6% | -5.1% | 12.7 | 23.1µM*
COc1cc(C(=O)Nc2nc(-c3ccc(F)cc3)cs2)ccc1OCC(=O)N1CCOCC1 | -13.1% | 0.6% | 14.7% | -2.4% | 5.3 | 20.6µM*
O=C(NCC1CCCN1S(=O)(=O)c1cccs1)c1ccc(Cl)cc1 (configuration not stated) | -5.0% | · | -1.6% | 0.1% | ? | 23.1µM*
COc1ccc(/C=N/NC(=O)c2ccc(N(C)S(=O)(=O)c3ccccc3)cc2)c(OC)c1 | 12.7% | 23.2% | -4.2% | -0.2% | -20.9 | 3.5%
O=C(COC(=O)c1c2c(nc3ccccc13)/C(=C/c1cccc([N+](=O)[O-])c1)CCC2)NC1CCS(=O)(=O)C1 (configuration not stated) | -3.7% | 5.7% | 5.1% | 0.6%[9.22 µM] | -11.0 | 23.1µM*
SMILES | A549 viability | Apoferritin bind | mIDH1 inhibitor | Nrf2 activator | Giardia kill | Nrf2 inh
C(=N\Nc1nncc2ccccc12)/c1ccccc1 | 3.7% | -4.9% | -3.9% | 11.2µM* | -11.5 | ?
O=C1/C(=C\c2ccco2)CCC/C1=C\c1ccco1 | 0.3% | -9.8% | -0.2% | 10µM* | -6.3 | 8.2%
Cc1cccc(/C(N)=N/OC(=O)c2cccs2)c1 | -10.7% | -23.0% | 2.7% | 14.1µM* | -9.9 | ?
CC1(C)OC(=O)C2(Cc3cc(C(F)(F)F)ccc3N3CCCCC32)C(=O)O1 (configuration not stated) | -16.5% | · | · | · | -8.9 | -6.4%
CC(C)[C@H](NC(=O)c1ccc(C(C)(C)C)cc1)C(=O)N1CCN(Cc2ccc3c(c2)OCO3)CC1 | ? | · | -2.0% | 1.8% | -12.6 | 20.6µM*
CC(C)OC(=O)c1c(-c2ccccc2)c(-c2ccccc2)nn(C)c1=O | -4.2% | ? | -13.3% | 3.9% | -19.8 | 9.2µM*
O=C(CCC(=O)N1Cc2ccccc2Oc2ncccc21)NCc1cccc(Cl)c1 | -0.8% | -5.7% | 0.0% | 0.1% | · | -8.0%
COc1ccc2oc3cc(Cl)ccc3c(=O)c2c1 | · | · | · | 7.94µM* | · | ·
COc1cc(N(C)C)ccc1C=c1c2ccccc2n2c1cc(-c1ccccc1)[n+]2C | ? | · | -15.4% | 5.9% | -26.9 | 14.6µM*
COCC1CCN(Cc2nc(-c3ccc4c(c3)OCO4)no2)C1 (configuration not stated) | 0.2% | -4.2% | 3.7% | 2.1% | -14.9 | ?
CCc1ccc(/C=C2\SC(=S)N(CCCC(=O)Nc3ccccn3)C2=O)cc1 | -13.4% | -12.6% | 2.0% | -2.8% | 9.4 | 23.1µM*
Cc1cc2c(s1)c1cnn(Cc3ccc(F)c(Cl)c3)c(=O)c1n2C | -1.2% | · | · | · | · | 13.6%
C=C(c1ccccc1C)[n+]1ccccc1 | -11.6% | -1.8% | 4.9% | -0.2% | 9.2 | 18.4µM*
C/C(=N\NC(=O)c1c(Cl)c(C)nn1C)c1cccc(NC(=O)COc2ccccc2)c1 | -5.5% | -23.6% | 2.3% | 3.2% | -21.6 | -13.5%
O=C(Nc1cc(S(=O)(=O)N2CCCCC2)ccc1O)c1ccccc1NS(=O)(=O)c1ccc(F)cc1 | 2.3% | -1.7% | -16.6% | -0.6% | -13.4 | -7.5%
